# Compound activity (PubChem BioAssay)
# Rab9 prom act – activates the Rab9 promoter | hit rate 2.8% among 320,000 | AID 485297 | Potency, µM (titrated, usually from 9.22 µM), for the others: at the top dose activation, negative = inhibition, most hits filed as activators | Huh7 Rab9 promoter-luciferase reporter, luminescence, 24 h; further: % of control where 0% means no effect; nearly all actives have a fitted effect of over 60% in size
#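 Cells were plated at 1500 per well in reduced-serum medium with 10% FBS and left 2 h. Compound in DMSO was then added for 24 h at 37 °C. Reporter signal was read by luminescence after 10 min with luciferase detection reagent.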
# SMN2 splice up – SMN2 splice variant enhancement; HEK293 SMN2-luciferase splicing reporter, luminescence, 30-36 h; Potency, µM (series often up to 46.1 µM), without a hit: at the top dose activity change, positive = activation, usual class: activators; hit rate 2.8% among 210,000; further: % of control where 0% means no effect; nearly all actives have a fitted effect of over 55% in size
#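 HEK293 cells carry an SMN2 minigene-luciferase reporter in which exon 7 inclusion puts luciferase in frame. Cells were seeded at 2000 cells/well, attached for 10-12 hours, then exposed to compounds for 30-36 hours at 37C before ONE-Glo luminescence.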
# NPC1 promoter act – NPC1 promoter activation. AID 485313. Potency, µM (top dose mostly 9.22 µM), inactives show top-dose activation, hits mostly activators. Huh7 NPC1 promoter luciferase reporter, 24 h. hit rate 2.4% among 320,000; further: % of control where 0% means no effect; nearly all actives have a fitted effect of over 60% in size
#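 In 1536-well qHTS, Huh7 cells harboring an NPC1 promoter–luciferase construct received compound for 24 h; activation was quantified by luminescence following luciferase reagent addition.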
# uPA generation – blocks generation of uPA at the cell surface. cell surface uPA generation assay, qHTS. Potency, µM (highest dose often 38.3 µM), inactives show top-dose activity change, negative = inhibition, most hits filed as inhibitors. hit rate 0.31% among 330,000. AID 540303; active means well fitted inhibition curve with a large enough effect; inconclusive means small, poorly fitted or top-dose-only effect; inactive means no such curve, though single readings can be large or run the other way; tested in mouse RAW 264.7 cells; further: on the % scale 0 is the no-effect control and ±100 the full control effect; nearly all actives have a fitted effect of over 55% in size
# ELG1 genotoxic – inducers of genotoxicity in HEK293T ELG1-luciferase cells; AID 504466; HEK293T ELG1-luciferase reporter, luminescence, 16 h; hit rate 1.3% among 330,000; Potency, µM (doses to about 46 µM), for inactives: top-dose activity change, positive = activation, usual class: activators; further: % of control where 0% means no effect; nearly all actives have a fitted effect of over 60% in size
#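 ELG1-luciferase HEK293T cells, 2,000/well; compound pinned in; 16 hr, 37 °C, 5% CO2; ONE-Glo, 30 min RT; luminescence on CCD imager.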
# FLuc counter – firefly luciferase modulation, counter-screen for miR-21 project; P08659; purified FLuc, Km substrates, luminescence inhibition; Potency, µM (highest dose often 57.5 µM), for inactives: at the highest dose activity change, negative = inhibition, hits mostly inhibitors; hit rate 6.9% among 360,000; AID 588342;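 further: plate controls were vehicle for no effect and reference inhibitor for full effect; nearly all actives have a fitted effect of over 55% in size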
# Target sequence (P08659 whole entry, looked up): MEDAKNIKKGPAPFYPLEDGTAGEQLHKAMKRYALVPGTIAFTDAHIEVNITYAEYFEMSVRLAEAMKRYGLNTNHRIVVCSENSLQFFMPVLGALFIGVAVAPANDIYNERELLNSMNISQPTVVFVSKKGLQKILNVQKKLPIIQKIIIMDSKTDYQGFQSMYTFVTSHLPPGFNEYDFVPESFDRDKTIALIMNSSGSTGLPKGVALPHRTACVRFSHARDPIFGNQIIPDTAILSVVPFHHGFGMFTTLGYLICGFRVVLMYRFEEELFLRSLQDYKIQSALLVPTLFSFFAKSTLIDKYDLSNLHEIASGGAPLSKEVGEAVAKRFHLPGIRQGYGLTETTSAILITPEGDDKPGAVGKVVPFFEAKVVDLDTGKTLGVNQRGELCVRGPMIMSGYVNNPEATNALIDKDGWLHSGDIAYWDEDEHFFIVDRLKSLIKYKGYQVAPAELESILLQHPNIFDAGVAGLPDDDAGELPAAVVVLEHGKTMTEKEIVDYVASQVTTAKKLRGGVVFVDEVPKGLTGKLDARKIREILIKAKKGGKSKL
#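 Purified P. pyralis luciferase, 10 nM final, with Km-level 10 uM D-luciferin and 10 uM ATP in 50 mM Tris acetate pH 7.5, 10 mM Mg acetate, 0.01% Tween-20, 0.05% BSA; 6-point qHTS titration about 60 µM downward; luminescence read.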
# * hit, by the source's call; ? = inconclusive; . = not tested or not shown; ! = not active in a repeat; [ ] = remark or other dose. Sampled rows, rich in hits. Any-hit rate of the full collection: about 7.3%. Unless noted, the call rests on the fitted dose curve; in most records, active means well fitted curve in the direction sought with a large enough effect; inconclusive means small, poorly fitted or top-dose-only effect, or another doubt; inactive means no such curve, though single readings can be large; an effect the other way counts as inactive or inconclusive. Potency means the concentration at half of the fitted maximal effect.
SMILES,Rab9 prom act,SMN2 splice up,NPC1 promoter act,uPA generation,ELG1 genotoxic,FLuc counter
COc1cc([N+](=O)[O-])ccc1NC(=O)COC(=O)C=C(C)C,3%,10%,0%,-3%,0%,3%
CCCCCn1c(=N)c(S(=O)(=O)c2ccccc2)cc2c(=O)n3ccccc3nc21,.,-10%,.,.,.,3%
COc1ccccc1CN1CCCC2(CCN(C(=O)c3c(C)noc3C)CC2)C1,.,-1%,.,.,.,.
CC(C)(C)OC(=O)N1CCC(c2c(C(=O)N3CCC(c4ccccc4)C3)cnn2-c2cccc(Cl)c2)CC1 (stereo not given),.,.,.,.,.,-4%
Cc1ccccc1CN1CCCN(CC(=O)Nc2c(C)cccc2C)S1(=O)=O,.,.,.,.,.,0%
O=C(Nc1ccc(CN2CCOCC2)cc1)c1ccc(-c2ccc(Br)cc2)o1,-7%,-60%,-1%,-23%,-15%,?
O=[N+]([O-])c1ccc(Oc2ccc(-c3cnc4ccccc4n3)cc2[N+](=O)[O-])cc1,-6%,-15%,2%,-3%,10%,?
COc1cccc(NC(=O)c2ccccc2)c1,1.8µM*,.,2.8µM*,?,?,11µM*
C(#Cc1ccc2c(c1)COc1c3ccccc3nn1-2)c1ccccc1,?,.,?,-10%,?,12µM*
Cc1ccc(OCC(=O)Nc2cc3nn(-c4ccccc4)nc3cc2C)cc1,.,13%,.,.,.,1%
CCOC(=O)C1CCN(C(=O)CCCOc2ccccc2)CC1,?,30%,?,7%,?,9.5µM*
Fc1ccc(Nc2nc3ccccc3n3cnnc23)c(F)c1,.,4%,.,.,.,0%
Cc1nc(C)c(C(=O)Nc2cccc(C)c2C)s1,11%,.,2%,-6%,2%,2%
COc1cc2c(c(OC)c1)C(c1cc(OC)c(OC)c(OC)c1)CC(=O)N2 (stereo not given),.,?,.,.,.,-7%
COc1ccccc1CNc1ncncc1-c1ccccc1C,.,-4%,.,.,.,.
O=C(CSC1=NCCS1)Nc1nc2c(s1)CCCC2,?,30%,?,-6%,8%,17µM*
O=C(Oc1ccc(-c2cnc3ccccc3n2)cc1)c1ccc(Cl)c([N+](=O)[O-])c1,3%,?,12%,-1%,8.2µM*,?
Cc1ccc(-c2onc(C)c2C)cc1S(=O)(=O)NCc1ccc(N(C)C)cc1,.,.,.,.,.,1%
CSc1ccccc1C(=O)Nc1ccc(C)c(C)c1,?,?,?,.,?,15µM*
Cc1ccc(-c2nnc(N)o2)cc1,-1%,15%,0%,-2%,9%,?
Cc1cccc(C(=O)N2CCc3cc(CNC(=O)c4ccco4)ccc32)c1,.,.,.,.,.,-12%
CC(C)c1ccc(CNc2ccc([N+](=O)[O-])cn2)cc1,?,16µM*,?,2%,?,9.5µM*
CC(=O)Nc1nc(-c2ccc3c(c2)CCO3)cs1,?,?,?,-17%,17%,12µM*
COc1ccc(C)cc1NC(=O)COC(=O)Cc1ccc(-c2ccccc2)cc1,0%,.,-1%,6%,7%,?
Cc1ccc(S(=O)(=O)NCCc2nnc3ccc(SCC(=O)Nc4ccc(OC(F)(F)F)cc4)nn23)cc1,.,.,.,.,.,5%
SMILES,Rab9 prom act,SMN2 splice up,NPC1 promoter act,uPA generation,ELG1 genotoxic,FLuc counter
Cc1c(Cl)cccc1NC(=O)c1cc(C2CC2)on1,3.5µM*,9%,?,7%,?,19µM*
Cc1ccc(CNc2nc3ccccc3s2)s1,0.35µM*,1.3µM*,0.35µM*,-12%,?,0.34µM*
Cc1nc(N)sc1C(=O)N/N=C/c1ccccc1[N+](=O)[O-],2µM*,14µM*,2.8µM*,.,15%,-6%
Cc1ccc2occ(CC(=O)N(Cc3ccc(C(C)C)cc3)C3CCS(=O)(=O)C3)c2c1 (stereo not given),.,0%,.,.,.,3%
Cc1cc(NC(=O)c2cccc(F)c2)no1,26%,14%,26%,1%,?,?
O=C(c1nc2ccccc2s1)N1CCSCC1,?,10%,23%,-2%,18µM*,?
O=C(Nc1ccccc1)C(=O)c1c[nH]c2ccccc12,1.8µM*,.,3.5µM*,4%,0.92µM*,1.7µM*
Cc1ccc(-n2cc(CN3CCN(C(=O)c4ncn[nH]4)CC3)c(-c3ccc(F)cc3)n2)cc1,-2%,.,0%,13%,-9%,9.5µM*
CNS(=O)(=O)c1cc(-c2nn3c(C)nnc3c3ccccc23)ccc1C,.,.,.,.,.,2%
CC(C)Cc1nn2c(=O)cc(COC(=O)c3cccc(NC(=O)CCc4ccccc4)c3)nc2s1,.,.,.,.,.,0%
N#CC1(c2ccc(NC(=O)c3ccccc3)cc2)CCCC1,0.4µM*,14µM*,0.28µM*,.,?,1.3µM*
CCOc1ccc(C2NC(=O)C(C#N)=C(S)N2c2ccc(C)cc2)cc1OC (stereo not given),-1%,-13%,-2%,-2%,12%,17µM*
Cc1ccc(NC(=O)c2cccc(F)c2)cc1S(=O)(=O)N1CCCCCC1,-2%,-30%,-3%,5%,-13%,-6%
O=C(Nc1ccc(Cl)cc1)c1ccc(-n2cnnc2)cc1,.,.,.,.,.,-1%
COc1ccc(C(CC(=O)c2ccccc2)S(=O)(=O)c2ccc(C)cc2)cc1 (stereo not given),4µM*,?,2.2µM*,.,?,0.76µM*
CCCSc1nc2c(cnn2-c2ccccc2)c(=O)n1N,0.79µM*,.,4.5µM*,-1%,?,5.4µM*
CCCCCCOc1ccc(/C=N/NC(=O)C2CC2)cc1,4%,.,-1%,2%,5%,-3%
Cc1ccc(-c2ccc(SCC(=O)Nc3ccc4c(c3)OCCO4)nn2)cc1,16%,23%,18%,-7%,11%,1.9µM*
CCCCN(C)CCNC(=O)c1ccc2c(c1)NC(=O)CN2,.,.,.,.,.,1%
COC(=O)c1ccc(NC(=O)Nc2ccc(F)cc2F)cc1,3.5µM*,20µM*,?,1%,?,7.6µM*
CCOC(=O)c1c(C)[nH]c(C(=O)COC(=O)C2CC2C)c1C (stereo not given),3.2µM*,?,3.5µM*,1%,2.6µM*,3.4µM*
CCOc1cccc2cc(C(=O)Oc3ccc(OC)cc3)c(=O)oc12,-2%,.,-2%,-5%,1%,?
O=C(OCc1nc2ccccc2s1)c1ccco1,-2%,20%,10%,0%,?,6.7µM*
CC1CC1C(=O)OCC(=O)Nc1ccc(N=Nc2ccccc2)cc1 (stereo not given),1.8µM*,13µM*,3.2µM*,-1%,16µM*,?
